Reference: PubChem BioAssay (NCI)
The panel holds about 83,000 compounds, 20% with a hit somewhere; the sample as a whole holds those more often.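 How to read the values: 0–100, growth inhibition (40 = 60% inhibited); 0, no net growth; -100 to 0, cell death (-40 = 40% of starting cells died; -100 = all dead).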 Calls of active or inactive are those of the source. The calls were made as follows: active = growth percent below 10; inactive = the rest.

Assays:
Assay in all cases: NCI-60 one-dose screen, 48 h (100 = growth as untreated, 0 = no growth, -100 = all killed)
[1] = system: SK-MEL-2 melanoma; conditions: 10 µM unless noted
[2] = system: EKVX NSCLC; conditions: 10 µM unless noted
[3] = system: SN12C renal; conditions: 10 µM unless noted
[4] = system: UO-31 renal; conditions: 10 µM unless noted
[5] = system: TK-10 renal; conditions: 10 µM unless noted
[6] = system: ACHN renal; conditions: 10 µM unless noted
[7] = system: CAKI-1 renal; conditions: 10 µM unless noted
[8] = system: CCRF-CEM leukemia; conditions: 10 µM unless noted
[9] = system: MOLT-4 leukemia; conditions: 10 µM unless noted
[10] = system: SR leukemia; conditions: 10 µM unless noted
[11] = system: RPMI-8226 leukemia; conditions: 10 µM unless noted
[12] = system: OVCAR-8 ovarian; conditions: 10 µM unless noted
[13] = system: OVCAR-5 ovarian; conditions: 10 µM unless noted
[14] = system: SK-OV-3 ovarian; conditions: 10 µM unless noted
[15] = system: IGROV1 ovarian; conditions: 10 µM unless noted
[16] = system: OVCAR-3 ovarian; conditions: 10 µM unless noted
[17] = system: HS 578T breast; conditions: 10 µM unless noted
[18] = system: NCI/ADR-RES ovarian; conditions: 10 µM unless noted
[19] = system: A498 renal; conditions: 10 µM unless noted
[20] = system: OVCAR-4 ovarian; conditions: 10 µM

Measured: growth

Nc1nc(Nc2ccccc2)c2ncn(Cc3cc4c(cc3Br)OCO4)c2n1
inactive: [1] 36.9% | [2] 44.7% | [4] 40.3% | [5] 35.1% | [6] 16.9% | [7] 18.2% | [8] 11.2% | [9] 10.4% | [10] 10.5% | [13] 32.1% | [14] 11.5% | [15] 37.5% | [17] 34.1%
active: [3] 7.96% | [11] 9.96% | [12] 6.21% | [16] 2.58% | [18] 8.6%

C=C(C)[C@@H]1CC[C@]2(C(=O)NCCCCCCN(CCCN)CCCN)CC[C@]3(C)[C@H](CC[C@@H]4[C@@]5(C)CC[C@H](OCCCN)C(C)(C)[C@@H]5CC[C@]43C)[C@@H]12
active: [12] -28.3% [100 µM]
inactive: [1] 122% [100 µM] | [2] 141% [100 µM] | [3] 81.9% [100 µM] | [4] 53.4% [100 µM] | [5] 119% [100 µM] | [6] 75.6% [100 µM] | [7] 94.5% [100 µM] | [19] 130% [100 µM] | [9] 10.1% [100 µM] | [10] 18.4% [100 µM] | [11] 29.3% [100 µM] | [13] 90.5% [100 µM] | [14] 97.9% [100 µM] | [15] 27.3% [100 µM] | [16] 71.8% [100 µM] | [17] 94.9% [100 µM] | [18] 86.3% [100 µM]

CC(C)C1=NOC(=O)C1=Cc1cn(-c2cccnc2)nc1-c1ccccc1
inactive: [1] 111% | [2] 100% | [3] 87.5% | [4] 89.7% | [5] 101% | [6] 99.2% | [7] 78% | [8] 11.4% | [9] 11.8% | [12] 89.9% | [13] 100% | [20] 103% | [14] 104% | [15] 102% | [16] 108% | [17] 106% | [18] 110%
active: [10] -22.5% | [11] -16.6%

C=C(C)[C@@H]1CC[C@]2(C)[C@H](CC[C@@H]3[C@@H]([C@@](C)(O)CCC=C(C)C)CC[C@]32C)[C@@]1(C)CCC(=O)O
inactive: [5] 18.1% [100 µM] | [10] 21.4% [100 µM] | [12] 14.8% [100 µM] | [14] 18.4% [100 µM]
active: [1] -41.6% [100 µM] | [2] 8.69% [100 µM] | [3] -64.2% [100 µM] | [4] -93.1% [100 µM] | [6] 6.72% [100 µM] | [7] 2.11% [100 µM] | [8] 0.565% [100 µM] | [9] -0.176% [100 µM] | [11] 0.565% [100 µM] | [13] 3.52% [100 µM] | [15] -24.2% [100 µM] | [16] -70.2% [100 µM] | [17] -16.7% [100 µM] | [18] 6.42% [100 µM]

Cc1cc(C)c(S(=O)(=O)/N=c2/n(-c3ccccc3)nc3n2CCN3C2=NCCN2)c(C)c1
inactive: [1] 104% | [2] 83% | [3] 79.8% | [4] 61.2% | [5] 92.5% | [6] 90% | [7] 74.4% | [8] 83.7% | [9] 66.2% | [10] 39.9% | [11] 76% | [12] 86.7% | [13] 86.5% | [14] 83.2% | [15] 65.5% | [16] 88.7% | [17] 79.3% | [18] 89.1%

COc1cc2c(c(OC)c1OC)-c1cc(I)c(O)cc1[C@@H](NC(C)=O)CC2
active: [15] -3.77%
inactive: [1] 53.4% | [2] 60.2% | [3] 38.6% | [4] 25.3% | [5] 66.9% | [6] 27.9% | [7] 30.7% | [19] 49.2% | [9] 33.7% | [10] 33.2% | [11] 12.9% | [12] 12.6% | [13] 49.2% | [20] 37.3% | [16] 17.5% | [17] 76.4% | [18] 25.4%

O=[N+]([O-])c1cc([N+](=O)[O-])c(C(F)(F)F)cc1NN=C(c1ccc(O)cc1)c1ccc(O)cc1
inactive: [2] 92.7% | [3] 79.7% | [5] 123% | [6] 12.8% | [7] 98% | [8] 112% | [9] 107% | [10] 66.1% | [11] 76.4% | [20] 81.3% | [16] 96.3% | [17] 108%
active: [1] -80.3% | [4] -79.4% | [12] -49.9% | [13] -6.51% | [14] -23.1% | [18] -19.9%

CCOC(=O)c1nn(C2CCCCO2)c2ccc(NC(=O)CN3CCCC3)cc12 (configuration not stated)
inactive: [1] 107% | [2] 95.8% | [3] 98.9% | [4] 84.4% | [5] 103% | [6] 101% | [7] 91.5% | [19] 78.9% | [9] 99.3% | [10] 103% | [11] 105% | [12] 101% | [13] 99.1% | [20] 99.4% | [15] 102% | [16] 109% | [17] 95.4% | [18] 103%

C=CCCC1(C)NC(=O)NC1=O (configuration not stated)
inactive: [1] 102% | [2] 105% | [3] 97.9% | [4] 97.8% | [5] 89.9% | [6] 112% | [7] 93.3% | [8] 85.6% | [9] 83.7% | [10] 94.4% | [11] 104% | [12] 102% | [13] 102% | [20] 99.4% | [14] 94.6% | [15] 115% | [16] 106% | [17] 105% | [18] 103%

C=C(C)[C@@H]1CC[C@]2(COCCC#N)CC[C@]3(C)[C@H](CC[C@@H]4[C@@](C)(CCCNCCC#N)[C@H](C(=C)C)CC[C@]43C)[C@@H]12
inactive: [1] 10% [100 µM] | [2] 92.9% [100 µM] | [3] 27.9% [100 µM] | [4] 15.3% [100 µM] | [5] 49.7% [100 µM] | [6] 11.4% [100 µM] | [7] 27% [100 µM] | [19] 90.5% [100 µM] | [10] 19.1% [100 µM] | [13] 36.7% [100 µM] | [14] 65.1% [100 µM] | [17] 22.2% [100 µM] | [18] 46.3% [100 µM]
active: [9] 2.22% [100 µM] | [11] -37.1% [100 µM] | [12] 3.88% [100 µM] | [15] 7.81% [100 µM] | [16] -0.365% [100 µM]
